SW480 rerep: DNA re-replication induction in SW480 cells. 1.8% of 340,000 active. SW480 DNA re-replication, Hoechst DNA content imaging, 48 h. Potency, µM (top dose mostly 46.1 µM), without a hit: at the highest dose re-replication activation, actives largely listed as activators; further: potency means the concentration at half of the fitted maximal effect; % of control where 0% means no effect; nearly all actives have a fitted effect of over 55% in size
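Image-based read-out: total Hoechst fluorescence of nuclei (405 nm excitation, 500-530 nm emission), with hits raising the fraction of high-intensity nuclei. SW480 colon cells incubated 48 hr with compounds at 37 C.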
MCF10A rerep: inducers of DNA re-replication in MCF 10A breast cells | MCF 10A DNA re-replication, Hoechst nuclear intensity, 48 h | Potency, µM (titrated, usually from 46.1 µM), for the others: top-dose activity, positive = re-replication, actives largely listed as activators | 2.9% of 350,000 active | AID 624296; further: potency means the concentration at half of the fitted maximal effect; % of control where 0% means no effect; nearly all actives have a fitted effect of over 50% in size
IL1B secr inh: blocks inflammasome-driven IL-1 beta release. THP-1 LPS/ATP IL-1B secretion, AlphaLISA, 16 h; hits give low values. activity change, % at 57.5 µM. 4.7% of 360,000 active; in the data active means activity change below about -50%; inconclusive means mostly about -30% to -49%; further: on the % scale 0 is the no-effect control and ±100 the full control effect
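THP-1 cells pretreated 1 hr with compounds (up to 57.5 uM final), then stimulated with LPS (250 ng/mL final) plus ATP (1.25 mM final); secreted IL-1B measured by AlphaLISA after 16 hr, decreased signal indicating inhibition.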
Vif-APOBEC3F blk: blocks the Vif interaction with APOBEC3F; HeLa A3F-eYFP + Vif (tagged APOBEC3F with the HIV-1 protein that degrades it), YFP fluorescence increase; Potency, µM (top dose mostly 46.1 µM), without a hit: at the highest dose activity, negative = active; 0.2% of 390,000 active; AID 602313; further: potency means the concentration at half of the fitted maximal effect; % of control where 0% means no effect; nearly all actives have a fitted effect of over 65% in size
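HeLa cells stably expressing Vif plus C-terminally eYFP-tagged A3F were seeded, incubated overnight at 37 deg C, dosed with compound, incubated overnight again at 37 deg C. Yellow fluorescence (Ex 488/Em 500-530) reported blocked Vif-mediated A3F-eYFP degradation.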
Giardia killer: Giardia lamblia killing. Giardia lamblia trophozoite viability. activity change, % at 7.66 µM, hits read low. 0.15% of 340,000 active. AID 540267; in the data active means activity change below about -80%; inconclusive means between about -30% and that limit;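 further: parasites exposed to compound for two days anaerobically before the ATP read; on the % scale 0 is the no-effect control and ±100 the full control effect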
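Killing of trophozoites was scored by loss of ATP luminescence after a 48 hrs anaerobic exposure to compounds at 37 deg C, using 100 cells per well.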
Vif-A3G inh: Vif-A3G binding inhibition; HeLa A3G-eYFP + Vif (tagged APOBEC3G with the HIV-1 protein that degrades it), YFP fluorescence, overnight; Potency, µM (top dose mostly 46.1 µM), inactives show at the highest dose activity, negative = active, usual class: inhibitors; 0.076% of 410,000 active; AID 602310; further: potency means the concentration at half of the fitted maximal effect; on the % scale 0 is the no-effect control and ±100 the full control effect; nearly all actives have a fitted effect of over 60% in size
Target sequence (Q9HC16 whole entry, looked up): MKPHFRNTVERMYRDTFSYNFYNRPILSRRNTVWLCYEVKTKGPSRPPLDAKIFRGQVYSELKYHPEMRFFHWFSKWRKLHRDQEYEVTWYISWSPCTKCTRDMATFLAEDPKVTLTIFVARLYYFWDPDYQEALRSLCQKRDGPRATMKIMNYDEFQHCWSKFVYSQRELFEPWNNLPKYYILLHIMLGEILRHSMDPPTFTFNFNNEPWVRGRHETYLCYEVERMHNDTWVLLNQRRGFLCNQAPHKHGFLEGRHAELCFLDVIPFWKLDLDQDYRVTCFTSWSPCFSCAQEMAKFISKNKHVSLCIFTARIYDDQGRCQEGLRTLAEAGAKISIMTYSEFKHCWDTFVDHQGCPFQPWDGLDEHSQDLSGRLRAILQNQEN
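HeLa cells stably expressing Vif and C-terminally eYFP-tagged A3G, seeded overnight at 37 deg C, then exposed to compound by pintool overnight at 37 deg C. Rise in yellow fluorescence (Ex 488/Em 500-530, Acumen) marks blocked Vif-driven A3G degradation.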
Active calls of the source: *; i = inactive; ? = inconclusive; . = no result shown; [ ] = remark or other dose. An excerpt weighted towards active compounds, which were near 6.9% of everything screened. Unless noted, the call rests on the fitted dose curve; in most records, active means well fitted curve in the direction sought with a large enough effect; inconclusive means small, poorly fitted or top-dose-only effect, or another doubt; inactive means no such curve, though single readings can be large; an effect the other way counts as inactive or inconclusive.

SMILES	SW480 rerep	MCF10A rerep	IL1B secr inh	Vif-APOBEC3F blk	Giardia killer	Vif-A3G inh
O=C1N=C(N2CCOCC2)S/C1=C\c1ccncc1	9.5%	6.1%	-4.9	9.5%	0.5	3.8%
O=C(C1CCCCC1)N1C[C@@H](n2cc(-c3ccc(F)cc3)nn2)[C@H](O)C[C@@H]1c1ccc(Cl)cc1	.	.	?	-16.9%	.	-8.3%
CCc1ccc(C(=O)NC2=NC(c3cc(OC)ccc3OC)CC(=O)N2)cc1 (centres undefined)	.	.	.	-1.5%	.	0.5%
CC(C)(C)n1ncc2c(=O)n(Cc3c(Cl)cccc3Cl)cnc21	.	.	.	.	.	1.9%
O=S(=O)(c1ccc(C(F)(F)F)cc1)N1CCN(c2nc(-c3ccccc3)nc3ccccc23)CC1	.	.	.	.	7.2	-0.8%
CC(=O)C1=CCC(c2ccc(Cl)c(Cl)c2)N(S(=O)(=O)c2ccc(C)cc2)C1 (centres undefined)	.	.	-83.8*	.	.	-13.5%
O=C(c1ccccc1)c1cc([N+](=O)[O-])ccc1N1CCOCC1	?	?	31.4	-22.8%	2.1	?
CN(Cc1nc2ccccc2c(=O)[nH]1)C(=O)COc1ccccc1Cc1ccccc1	4.3%	20.6µM*	17.0	-0.7%	-0.3	-4.4%
Cc1cccc(Cn2cc(S(=O)(=O)c3ccccc3)c(=O)c3cc(F)c(N4CCOCC4)cc32)c1	.	.	.	-4.5%	.	1.2%
O=C(NCc1cccc(Cl)c1)c1ccc2c(Cl)c3c(nc2c1)CCCC3	.	.	.	4.3%	.	4.5%
O=C(c1ccccc1)N1CCN(C(=O)c2nn3c(C(F)(F)F)cc(-c4ccco4)nc3c2Br)CC1	-11.7%	0.8%	-65.2*	0.6%	2.4	2.1%
O=C(O)CSc1c2ccccc2cc2ccccc12	?	?	-13.1	0.4%	9.3	?
CN(CC(=O)Nc1ccc(C#N)cc1)Cc1ccc(Cl)cc1	-4.1%	?	-9.7	0.7%	9.1	0.3%
O=C1C=CC(=O)N1CCCCCCN1C(=O)C=CC1=O	11.6µM*	3.66µM*	-98.4*	1.1%	-18.1	-13.6%
Nc1ccc(Sc2ccc([N+](=O)[O-])cc2)cc1	10.2%	-0.3%	-69.6*	-5.7%	1.2	-4.3%
CCSc1nsc(NC(=O)Nc2ccc(F)cc2F)n1	0.0%	?	-90.5*	-11.7%	-9.8	3.9%
O=C(c1ccco1)N1CCN(C(c2ccc(Cl)cc2)c2nnnn2Cc2ccccc2)CC1 (centres undefined)	-2.5%	13.8%	-51.0*	1.6%	-12.9	-1.9%
[O-][n+]1c2ccccc2cc2ccccc21	18.4µM*	18.4µM*	-12.1	1.2%	-9.7	4.4%
O=C(Nc1cccc(C(=O)N2CCCc3ccccc32)c1)c1ccccc1	?	14.6µM*	5.7	-5.2%	8.3	?
COc1ccc(-c2noc(-c3cc(C(C)C)[nH]n3)n2)cc1	.	.	.	-15.3%	.	3.8%
CCOC(=O)/C(C#N)=C/c1cc2ccccc2nc1N1CCOCC1	-2.1%	22.8%	24.9	14.0%	6.7	-1.1%
COc1ccc(-c2nc3cc(C(C)C)ccc3o2)cc1NC(=O)COc1ccc(C)cc1C	.	.	.	-4.4%	.	-2.4%
Cc1ccc2cc(CN(C)C(=O)c3cccc(Cl)c3)c(=O)[nH]c2c1	.	.	.	-1.1%	.	-3.4%
CC(C)(C)c1cc(C(=O)Nc2ccc(F)cc2)n(Cc2ccc(F)cc2)n1	0.7%	20.6µM*	?	-12.8%	-11.4	0.4%
Cc1ccc(S(=O)(=O)N2CCN(C(=O)c3ccc(N4CCCC4)c([N+](=O)[O-])c3)CC2)cc1	?	2.3%	i	4.9%	10.7	-0.6%
SMILES	SW480 rerep	MCF10A rerep	IL1B secr inh	Vif-APOBEC3F blk	Giardia killer	Vif-A3G inh
COc1ccc(S(=O)(=O)Cc2ccc(C(=O)N3CCN(c4cc(C)ccc4C)CC3)o2)cc1	2.8%	?	25.4	-14.2%	-5.9	-6.4%
Cc1ccc(C)c(NC(=O)C(Sc2nc3ccc(C)cc3[nH]2)c2ccccc2)c1 (centres undefined)	?	20.6µM*	-18.2	-13.4%	-18.0	-0.8%
CC(C)(C)c1ccc(N2C(=O)CSC2c2cccnc2)cc1 (centres undefined)	10.4%	2.31µM*	13.0	-13.5%	-10.9	0.6%
Cc1cc(C(=O)N/N=C/C=C/c2ccccc2)n[nH]1	?	-16.0%	-22.7	-17.2%	-11.2	-0.5%
COCCCn1c(C)cc(C(=O)COC(=O)CCc2nc3ccccc3c(=O)[nH]2)c1C	?	-0.3%	-76.1*	0.2%	3.6	-0.9%
CC(C)(C)c1ccc(OCCSc2nc(-c3cccs3)nc3cc(=O)[nH]n23)cc1	.	.	.	-3.1%	.	-7.6%
Cc1cccc(C(=O)Nc2ccccc2OCc2cc(=O)n3c(C)csc3n2)c1	.	.	.	-1.1%	.	4.1%
O=C(COCc1cc(-c2ccc(F)cc2)on1)Nc1cc(F)ccc1F	.	.	.	1.6%	.	4.5%
O=C(/C=C/c1ccccc1Cl)c1cccnc1	?	5.8µM*	?	.	12.2	?
CCN=c1scc(-c2ccc(F)cc2)n1/N=C/c1ccccn1	-88.8%	12.7%[9.22 µM]	-50.8*	?	1.8	-3.4%
O=C(Nc1ccc2cn[nH]c2c1)c1c(Cl)cccc1Cl	-6.0%	-5.1%	10.8	5.4%	12.3	-1.7%
Cc1ccc(-n2cc(CN3CCC(CO)(Cc4cccc(C(F)(F)F)c4)CC3)cn2)cc1	-3.6%	22.8%	-112.1*	-2.4%	-2.3	-2.3%
O=C1CN(C(=O)CCCc2c[nH]c3ccccc23)c2ccccc2N1	0.2%	15.8µM*	3.7	3.6%	-5.6	-2.0%
COc1ccc(-c2cc(C(F)(F)F)n3nc(C(=O)NCCCn4ccnc4)cc3n2)cc1	?	12.6µM*	-59.3*	-1.0%	5.1	-5.1%
N#Cc1cc2ccccc2nc1SCc1ccccn1	-3.8%	-1.6%	28.7	12.6µM*	8.4	?
COc1ccccc1NC(=O)Nc1nc(CC(=O)Nc2ccc(F)c(F)c2)cs1	-2.5%	?	-69.2*	-7.8%	-5.1	-4.2%
O=C(NCCc1ccc(Cl)cc1)C1CCN(S(=O)(=O)c2ccc3[nH]ccc3c2)CC1	.	.	.	1.2%	.	-0.2%
COc1ccc2nc(NC(=O)CSC3=NCCS3)sc2c1	-4.4%[9.22 µM]	?	-58.0*	-3.4%	-1.8	0.6%
COc1ccc(C(=O)O/N=C(\N)Cc2ccc(Cl)cc2)cc1OC	?	?	-54.1*	-8.7%	-1.4	-0.7%
O=C(Nc1ccccc1)Nc1cccc(C(F)(F)F)c1	-0.5%	-0.4%	-26.8	3.7%	-7.2	-0.9%
CCOC(=O)CN1N=C(/C=C/c2ccc(C(C)C)cc2)CCC1=O	-5.4%	2.0%	-56.1*	-0.6%	-2.5	-7.1%
CC(C)(C)NC(=O)CN1C(=O)NC(c2ccccc2)(c2ccccc2)C1=O	3.2%	11.6%	1.6	?	-5.8	5.0%
CCOc1ccc(CC(=O)NCC(c2cccs2)S(=O)(=O)c2ccc(F)c(C)c2)cc1 (centres undefined)	.	.	.	-2.0%	.	-3.6%
CCCCC[C@H]1CN(CCc2ccccc2)C(=O)[C@@H]1CC(=O)NCc1ccc(OC)cc1	5.1%[9.22 µM]	23.0%	-78.3*	-3.4%	6.8	-4.6%

Bioassay records (PubChem)
